Records with an inconclusive call do not appear. A call without a number means that no potency is given here. The source made the active and inactive calls. Calls come from the whole dose curve; as a rule, active = well fitted cell-killing curve with a large enough effect in the repeat runs; inconclusive = weak or mixed curves, or effect the other way; inactive = flat fitted curve, though single readings scatter.
experiment: qHTS assay to identify small molecule antagonists of the retinoid acid receptor (RAR) signaling pathway - cell viability counter screen (AID 1159551); conditions: C3RL4 cells viability, ATP luminescence (CellTiter-Glo), 6 h; series mostly up to 92.4 µM; note: nearly all actives have a fitted effect of over 35% in size
In short: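 ATP-based viability, C3RL4 cells, 6 h at 37 C with 1 uM final retinol co-added after compound; luminescence read 30 min post CellTiter-Glo, RT.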
Potency is the fitted concentration of half-maximal effect.

| SMILES | Potency |
| --- | --- |
| O=C(c1ccc(OCCN2CCCCC2)cc1)c1c(-c2ccc(O)cc2)sc2cc(O)ccc12 | inactive |
| CC(=O)O[C@]1(C(C)=O)CC[C@H]2[C@@H]3C=C(Cl)C4=CC(=O)[C@@H]5C[C@@H]5[C@]4(C)[C@H]3CC[C@@]21C | inactive |
| C#C[C@]1(O)CC[C@H]2[C@@H]3CCC4=Cc5oncc5C[C@]4(C)[C@H]3CC[C@@]21C | inactive |
| Nc1ncn([C@@H]2O[C@H](CO)[C@@H](O)[C@H]2O)c(=O)n1 | inactive |
| CCOC(=O)C(C#N)=C(c1ccccc1)c1ccccc1 | inactive |
| Cc1ccc(C(=O)c2cc(O)c(O)c([N+](=O)[O-])c2)cc1 | inactive |
| O=C(/C=C/c1ccccc1)OCc1ccccc1 | inactive |
| Cc1cccc(N(C)C(=S)Oc2ccc3ccccc3c2)c1 | inactive |
| Cc1ccc(C)c(O)c1C | inactive |
| c1cc(N(CC2CO2)CC2CO2)ccc1OCC1CO1 (stereo not given) | inactive |
| COC(C)COC(C)COC(C)CO (stereo not given) | inactive |
| Cc1c(OCC(F)(F)F)ccnc1CS(=O)c1nc2ccccc2[nH]1 (stereo not given) | inactive |
| O=C(c1ccccc1)c1ccc(O)cc1O | inactive |
| CN(C)C(=N)N=C(N)N | inactive |
| CN(C)CCN(Cc1cccs1)c1ccccn1 | inactive |
| CC(C)OC(=O)C(C)(C)Oc1ccc(C(=O)c2ccc(Cl)cc2)cc1 | inactive |
| CNCCCC12CCC(c3ccccc31)c1ccccc12 | inactive |
| c1ccc2sc(SSN3CCOCC3)nc2c1 | 61 µM (active) |

| SMILES | Potency |
| --- | --- |
| COc1cccc2c1C(=O)c1c(O)c3c(c(O)c1C2=O)C[C@@](O)(C(=O)CO)C[C@@H]3O[C@H]1C[C@H](N)[C@H](O)[C@H](C)O1 | inactive |
| Cc1cc2nc3c(=O)[nH]c(=O)nc-3n(C[C@H](O)[C@H](O)[C@H](O)CO)c2cc1C | inactive |
| O=c1oc(=O)c2cc3c(=O)oc(=O)c3cc12 | inactive |
| O=C1OC2(c3cc(Br)c(O)c(Br)c3Oc3c2cc(Br)c(O)c3Br)c2c(Cl)c(Cl)c(Cl)c(Cl)c21 | 4.33 µM (active) |
| O=C(/C=C/C=C/c1ccc2c(c1)OCO2)N1CCCCC1 | inactive |
| OC1CCCCCCCCCCC1 | inactive |
| COC(=O)C1=C(C)NC(C)=C(C(=O)OCCN(C)Cc2ccccc2)C1c1cccc([N+](=O)[O-])c1 (stereo not given) | inactive |
| O=C(COc1ccc(Cl)cc1)N1CCN(Cc2ccc3c(c2)OCO3)CC1 | inactive |
| O=C1c2cccc(O)c2C(=O)c2c(O)cccc21 | inactive |
| COc1cc([C@@H]2c3cc4c(cc3[C@H](O)[C@H]3COC(=O)[C@H]23)OCO4)cc(OC)c1OC | inactive |
| CN(C)CCC=C1c2ccccc2CCc2ccccc21 | inactive |
| O=C(O)c1ccccc1Nc1cccc(C(F)(F)F)c1 | inactive |
| CC(C)(C)NC(=O)[C@H]1CC[C@H]2[C@@H]3CC[C@H]4NC(=O)C=C[C@]4(C)[C@H]3CC[C@]12C | inactive |
| Nc1ccc(Nc2ccccc2)cc1 | inactive |
| C[C@]12CC[C@H]3[C@@H](CCC4=CC(=O)CC[C@@]43C)[C@@H]1CC[C@@H]2C(=O)CO | inactive |
| Nc1ccccc1N | inactive |
| S=C(NC1CCCCC1)NC1CCCCC1 | inactive |

From PubChem BioAssay (Tox21)
